# High-throughput results (PubChem)
# GPR151 ag = activators of human GPR151; Q8TDV0; actives 1% (n = 650,000); AID 1508602; activation, % at 11.2 µM; PathHunter beta-arrestin GPR151 cells, luminescence; in the data active means activation above about 4.9%;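 further: 0% = median of compound wells and 100% = cells with positive control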
# FBW7 act = activators of human E3 ligase FBW7. Q969H0. AlphaScreen FBW7–phospho-cyclin E peptide binding, activator screen. normalized activity (activation), % at 26.1 µM. actives 0.13% (n = 650,000); in the data active means normalized activity above about 1.9%;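 further: purified mutant Fbw7 with reduced substrate affinity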
# Target sequence (Q969H0 whole entry, looked up): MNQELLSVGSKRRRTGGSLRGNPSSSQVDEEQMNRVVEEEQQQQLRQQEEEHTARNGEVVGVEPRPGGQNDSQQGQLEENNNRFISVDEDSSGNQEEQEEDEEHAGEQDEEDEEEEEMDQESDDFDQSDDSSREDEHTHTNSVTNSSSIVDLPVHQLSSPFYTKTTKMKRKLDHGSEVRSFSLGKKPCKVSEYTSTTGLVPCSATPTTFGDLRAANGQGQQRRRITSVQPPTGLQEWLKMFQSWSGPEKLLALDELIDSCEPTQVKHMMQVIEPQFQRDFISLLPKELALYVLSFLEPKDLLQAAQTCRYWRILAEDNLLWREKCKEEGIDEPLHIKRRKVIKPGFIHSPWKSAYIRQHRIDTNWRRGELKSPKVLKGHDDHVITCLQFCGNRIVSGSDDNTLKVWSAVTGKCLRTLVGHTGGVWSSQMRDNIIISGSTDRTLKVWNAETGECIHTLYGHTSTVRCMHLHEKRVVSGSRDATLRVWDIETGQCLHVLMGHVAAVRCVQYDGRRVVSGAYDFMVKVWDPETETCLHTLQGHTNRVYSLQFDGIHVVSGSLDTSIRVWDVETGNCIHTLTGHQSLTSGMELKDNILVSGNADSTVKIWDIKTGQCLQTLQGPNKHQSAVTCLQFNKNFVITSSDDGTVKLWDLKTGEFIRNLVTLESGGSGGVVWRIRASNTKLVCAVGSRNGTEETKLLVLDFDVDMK
# TEAD-YAP block = TEAD-YAP interaction inhibition. inhibition, % at 9.12 µM. actives 1.4% (n = 640,000). AID 1259422. HEK-TIYL cells, TEAD-Gal4/YAP UAS-luciferase luminescence; in the data active means inhibition above about 32%;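 further: 0% = median of test compound wells and 100% = reference inhibitor wells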
# MITF primary = blocks human microphthalmia-associated transcription factor | actives 0.91% (n = 650,000) | inhibition, % at 2.6 µM | AlphaScreen MITF homodimerization, bead proximity signal | AID 1259374; in the data active means inhibition above about 50%;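 further: 0% = vehicle wells with protein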
# MITF inh conf = confirmation of human MITF inhibitors; inhibition, % at 2.6 µM; shares compounds with MITF primary; actives 16% (n = 4,700); AlphaScreen MITF homodimerization, biotin/His-MITF beads; AID 1259372;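 active means inhibition above a cutoff derived from the DMSO control wells, cut at about 28% in these data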;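 further: 0% = MITF dimer wells with DMSO only; inhibitors lower the bead chemiluminescence by keeping MITF from dimerizing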
# AlphaScreen DR = AlphaScreen optical interference, dose response counter-screen; shares compounds with MITF primary; AlphaScreen optical interference counterscreen, cell-free; IC50, µM; actives 6% (n = 480); AID 1259373; call rule not given here
# AlphaScreen intf2 = counter-screen: compounds optically interfering with AlphaScreen. actives 7.6% (n = 4,700). shares compounds with MITF primary. inhibition, % at 2.6 µM. AID 1259376. LysRS AlphaScreen counterscreen, signal interference, triplicate;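 active means inhibition above a cutoff derived from the DMSO control wells, cut at about 30% in these data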
# * = called active by the depositor; x = no result shown; ! = a repeat was not active. Most compounds without a hit are left out; they make up all but 3.4% or so of the library.
SMILES,GPR151 ag,FBW7 act,TEAD-YAP block,MITF primary,MITF inh conf,AlphaScreen intf2,others
COc1cc(OC)nc(Oc2cccnc2C(=O)NNc2ccccc2)n1,2,-1,-7,54*,36*,70*,
Cc1cccc(NC(=O)Nc2cnn(-c3cccc(C(=O)Nc4cc(C)c(C)c(C)c4)c3)c2)c1,1,0,-4,-9,x,x,
COc1ccc(C(CC(=O)O)NC(=O)COc2ccccc2)cc1OC (configuration not stated),-1,0,-5,-11,x,x,
Clc1cccc(CN2CCN(C3CCCCCC3)CC2)c1,-1,0,1,69*,-5,-6,
O=C(Nc1nc(-c2ccccc2)cs1)c1ccc(S(=O)(=O)N2CCc3ccccc32)cc1,-2,0,0,0,x,x,
COC(=O)c1c(NC(=O)C(F)(F)F)sc(Cc2ccccc2)c1C,1,0,5,-7,x,x,
COc1cccc(-c2ccc(=O)n(CC(=O)NCC3CCCO3)n2)c1 (configuration not stated),-1,0,3,51*,14,11,
O=[N+]([O-])c1ccc(CNC2CCCC2)cc1,0,0,-11,12,x,x,
COc1ccc(Br)cc1CN1CCN(C(=O)c2cccc(Cl)c2)CC1,-1,0,-2,53*,-2,12,
COC(=O)c1ccc(NC(=O)CN2CCC(Cn3c(C)nc4ccccc43)CC2)cc1,0,0,12,68*,5,22,
O=C(OCCCC(=O)N1CCOCC1)c1cc(-c2ccco2)nc2ccccc12,-1,0,-7,73*,77*,4,AlphaScreen DR=>6.6
CC(=O)Nc1ccc(Nc2nc(-c3c(C)noc3C)nc3c2ncn3-c2ccsc2)cc1,-2,0,-3,10,x,x,
C[C@@H](O)CCC[C@H](O)/C=C/[C@H]1[C@H](O)CC(=O)[C@@H]1CCCCCCC(=O)O,-3,x,x,17,x,x,
COc1cc(CN2CCN(c3ccccc3)CC2)cc([N+](=O)[O-])c1O,-1,0,7,52*,0,1,
CC(=O)c1cccc(NC(=S)NCCn2cc(Cl)cn2)c1,1,0,2,68*,13,9,
CS(=O)(=O)N1CCN(Cc2nc3ccccc3[nH]2)CC1,-1,0,0,72*,8,12,
Cn1c(SCC(=O)N(C2CCCCC2)C2CCS(=O)(=O)C2)nnc1C(F)(F)F (configuration not stated),1,0,8,2,x,x,
CC(=O)N1CCN(CC(=O)N2CCc3ccccc3C2)CC1,3,0,7,83*,14,9,
Cc1cc(C)n2ncc(C(=O)Nc3cc(Cl)ccc3O)c2n1,1,0,-5,20,x,x,
CN1CCN(CC(O)Cn2cc(C=O)c3ccccc32)CC1 (configuration not stated),2,0,-15,66*,0,-5,
O=C(NCc1cccnc1)c1ccnc(Nc2nccc3ccccc23)c1,-1,0,1,-4,x,x,
Cc1nc(NC(=O)c2ccccc2)sc1-c1csc(Nc2cccc(Cl)c2C)n1,-6,0,-11,-16,x,x,
O=S(=O)(NCC(c1cccs1)S(=O)(=O)c1ccc(Cl)cc1)c1cccs1 (configuration not stated),0,1,6,73*,18,3,
COc1cc(/C=N\NC(=O)CN2CCN(C)CC2)cc(OC)c1,1,0,7,56*,0,-3,
O=C(CCCn1c(=S)[nH]c2ccccc2c1=O)N1CCN(c2ccccc2)CC1,0,0,1,3,x,x,
SMILES,GPR151 ag,FBW7 act,TEAD-YAP block,MITF primary,MITF inh conf,AlphaScreen intf2,others
COc1cccc(CNc2cccc(C)c2)c1OC,3,0,4,78*,11,5,
COc1ccc(-c2ncc(C)c(NCCOc3ccccc3)n2)cc1,1,0,4,12,x,x,
CC(C)c1ccc(OCC(=O)NCCS(=O)(=O)N2CCc3ccccc32)cc1,1,0,3,81*,-7,-2,
COc1cc(/C=C2\C(=O)ON=C2c2ccccc2)cc(OC)c1OC,0,0,-7,13,x,x,
CC(C)(C)C(=O)NC(=S)Nc1cccc([N+](=O)[O-])c1,-2,0,-3,58*,-8,-3,
COCCCn1c(C)cc(C(=O)CSc2nnc(-c3ccccc3F)o2)c1C,-1,0,9,-12,x,x,
O=C(CCN1CCc2ccccc2C1)Nc1cccc(Cl)c1,0,0,5,12,x,x,
Cc1cc(OCCN2CCOCC2)ccc1[N+](=O)[O-],-3,1,-22,60*,8,14,
CCOc1ccc(-c2n[nH]c3c2C(c2ccc(F)cc2)NC3=O)cc1 (configuration not stated),-1,0,3,-7,x,x,
Cc1ccc(-c2csc(NC(=O)COc3ccccc3C(C)(C)C)n2)cc1,-1,1,-3,56*,-5,-4,
COc1ccccc1CNS(=O)(=O)c1ccc(F)c(C(=O)Nc2ccc(Cl)cc2)c1,2,0,7,1,x,x,
O=C(CNCC1CCCO1)Nc1ccccc1N1CCCCC1 (configuration not stated),0,0,3,60*,12,11,
CCc1sc(Nc2ccccc2)nc1-c1cc2ccccc2oc1=O,0,0,-30,4,x,x,
c1cnc2c(c1)ccc1cccnc12,-2,0,35*,111*,115*,101*,
O=C(c1ccc(F)cc1)N1CCN(Cc2ccc(Br)cc2)CC1,1,0,12,62*,7,15,
O=C(CN1CCOCC1)Nc1ccccc1N1CCOCC1,2,0,7,87*,16,17,
CCCOc1ccc(C2NC(=O)NC(C)=C2C(=O)OC2CCCCCC2)cc1 (configuration not stated),1,0,2,-13,x,x,
O=[N+]([O-])c1ccccc1S(=O)(=O)N1CCN(Cc2ccccc2C(F)(F)F)CC1,-1,0,6,61*,8,12,
CC(=O)c1cccc(OCCN2CCN(C)CC2)c1,0,0,-8,57*,9,16,
O=C(CCCCn1c(=S)[nH]c2ccsc2c1=O)NCc1ccc(Cl)cc1,0,0,-4,7,x,x,
Cc1ccc(/C=N/Nc2cccc(C(=O)O)c2)o1,-7,0,12,59*,9,-2,
